Laboratory results published in the supplement of paper PMC6089552.
The campaign covered roughly 3,200 compounds. About 300 (9.4%) showed activity. Shown is part of a subset that was picked to be rich in actives. Unmarked numbers belong to inactive results.

Test system: A673/TR/shEF
Assay: cell viability (LOESS-normalised, relative to median of negative controls) (log2 ratio); higher = more viable cells (less compound effect), active = hit call of the paper (over 3 MAD below the median)
Details: treatment time: 72 h
Procedure, shortened: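 Doxycycline, present or absent from 24 h before compounds, was used to induce EWS-FLI1 shRNA knockdown in A673/TR/shEF Ewing sarcoma cells at 1,500 per well in 384-well plates. Cells then received library compounds at two or more concentrations, or DMSO controls, for three days. Viability was measured by CellTiter-Glo luminescence on an Envision reader, and per-plate LOESS correction, division by the negative-control median and log2 transformation followed.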

[1] = 0.25 µM, library screen: screen1, EWS-FLI1 expression: high (no doxycycline)
[2] = 0.25 µM, library screen: screen1, EWS-FLI1 expression: low (doxycycline-induced shRNA knockdown)
[3] = 2.5 µM, library screen: screen1, EWS-FLI1 expression: high (no doxycycline)
[4] = 2.5 µM, library screen: screen1, EWS-FLI1 expression: low (doxycycline-induced shRNA knockdown)
[5] = 0.025 µM, library screen: screen1, EWS-FLI1 expression: high (no doxycycline)
[6] = 0.025 µM, library screen: screen1, EWS-FLI1 expression: low (doxycycline-induced shRNA knockdown)
[7] = 0.25 µM, library screen: screen2, EWS-FLI1 expression: high (no doxycycline)
[8] = 0.25 µM, library screen: screen2, EWS-FLI1 expression: low (doxycycline-induced shRNA knockdown)
[9] = 2.5 µM, library screen: screen2, EWS-FLI1 expression: high (no doxycycline)
[10] = 2.5 µM, library screen: screen2, EWS-FLI1 expression: low (doxycycline-induced shRNA knockdown)
[11] = 25 µM, library screen: screen1, EWS-FLI1 expression: high (no doxycycline)
[12] = 25 µM, library screen: screen1, EWS-FLI1 expression: low (doxycycline-induced shRNA knockdown)
[13] = 0.103 µM, library screen: screen3, EWS-FLI1 expression: high (no doxycycline)
[14] = 0.103 µM, library screen: screen3, EWS-FLI1 expression: low (doxycycline-induced shRNA knockdown)
[15] = 0.308 µM, library screen: screen3, EWS-FLI1 expression: high (no doxycycline)
[16] = 0.308 µM, library screen: screen3, EWS-FLI1 expression: low (doxycycline-induced shRNA knockdown)
[17] = 0.926 µM, library screen: screen3, EWS-FLI1 expression: high (no doxycycline)
[18] = 0.926 µM, library screen: screen3, EWS-FLI1 expression: low (doxycycline-induced shRNA knockdown)
[19] = 2.8 µM, library screen: screen3, EWS-FLI1 expression: high (no doxycycline)
[20] = 2.8 µM, library screen: screen3, EWS-FLI1 expression: low (doxycycline-induced shRNA knockdown)
[21] = 8.3 µM, library screen: screen3, EWS-FLI1 expression: high (no doxycycline)
[22] = 8.3 µM, library screen: screen3, EWS-FLI1 expression: low (doxycycline-induced shRNA knockdown)
[23] = 25 µM, library screen: screen3, EWS-FLI1 expression: high (no doxycycline)
[24] = 25 µM, library screen: screen3, EWS-FLI1 expression: low (doxycycline-induced shRNA knockdown)

SMILES: COc1c(Cl)c(C)c2c(c1Cl)OC(=O)c1c(C)c(Cl)c(O)c(Cl)c1O2
- cell viability (log2) [1]: 0.0361
- cell viability (log2) [2]: 0.0285
- cell viability (log2) [3]: 0.0998
- cell viability (log2) [4]: 0.0885

SMILES: CN([C@@H](Cc1ccc(OS(=O)(=O)c2cccc3cnccc23)cc1)C(=O)N1CCN(c2ccccc2)CC1)S(=O)(=O)c1cccc2cnccc12
- cell viability (log2) [5]: 0.267
- cell viability (log2) [6]: 0.00847
- cell viability (log2) [1]: 0.23
- cell viability (log2) [2]: -0.0263
- cell viability (log2) [7]: 0.0748
- cell viability (log2) [8]: 0.07
- cell viability (log2) [3]: -0.171 (active)
- cell viability (log2) [4]: 0.0275
- cell viability (log2) [9]: 0.166
- cell viability (log2) [10]: -0.012
- cell viability (log2) [11]: -0.315 (active)
- cell viability (log2) [12]: 0.00423

SMILES: CC1CN(S(=O)(=O)c2cccc3cnccc23)CCN1 (configuration not stated)
- cell viability (log2) [7]: 0.246
- cell viability (log2) [8]: 0.094
- cell viability (log2) [9]: 0.214
- cell viability (log2) [10]: 0.111

SMILES: COc1ccccc1NC1CC(C)N(C(=O)c2ccc(C)cc2)c2c(C)cccc21 (configuration not stated)
- cell viability (log2) [1]: 0.107
- cell viability (log2) [2]: 0.0693
- cell viability (log2) [3]: 0.128
- cell viability (log2) [4]: 0.111

SMILES: CCCN(CCC)C(=O)C(CCC(=O)O)NC(=O)c1ccccc1 (configuration not stated)
- cell viability (log2) [1]: 0.188
- cell viability (log2) [2]: 0.0317
- cell viability (log2) [7]: 0.129
- cell viability (log2) [8]: 0.0785
- cell viability (log2) [3]: 0.223
- cell viability (log2) [4]: 0.0771
- cell viability (log2) [9]: 0.121
- cell viability (log2) [10]: 0.115

SMILES: Nc1ccc(C(=O)NCC(=O)O)cc1
- cell viability (log2) [1]: 0.0323
- cell viability (log2) [2]: 0.126
- cell viability (log2) [3]: 0.15
- cell viability (log2) [4]: 0.151

SMILES: CC(C)C[C@H](NC(=O)[C@H](CCC(=O)O)NC(=O)CNC(=O)c1ccc(/C=C/C(=O)O)cc1)C(N)=O
- cell viability (log2) [5]: -0.138 (active)
- cell viability (log2) [6]: 0.0951
- cell viability (log2) [1]: -0.0717
- cell viability (log2) [2]: 0.0592
- cell viability (log2) [3]: -0.0597
- cell viability (log2) [4]: 0.0308
- cell viability (log2) [11]: -0.00491
- cell viability (log2) [12]: -0.0971

SMILES: CC(=O)O[C@@H]1CC2C(C)(C)C(=O)CC[C@]2(C)C2CC[C@]3(C)C(=CC(=O)O[C@H]3c3ccoc3)[C@@]21C (some centres not stated)
- cell viability (log2) [1]: 0.0774
- cell viability (log2) [2]: 0.142
- cell viability (log2) [3]: 0.182
- cell viability (log2) [4]: 0.164

SMILES: CCCCC(=O)N(Cc1ccc(-c2ccccc2-c2nn[nH]n2)cc1)[C@H](C(=O)O)C(C)C
- cell viability (log2) [13]: 0.0298
- cell viability (log2) [14]: -0.0095
- cell viability (log2) [15]: 0.124
- cell viability (log2) [16]: 0.0801
- cell viability (log2) [17]: 0.0765
- cell viability (log2) [18]: 0.054
- cell viability (log2) [19]: 0.0694
- cell viability (log2) [20]: 0.124
- cell viability (log2) [21]: 0.00201
- cell viability (log2) [22]: 0.078
- cell viability (log2) [23]: 0.137
- cell viability (log2) [24]: 0.104

SMILES: COc1ccc(/C=C/C(=O)O)cc1OC
- cell viability (log2) [1]: -0.00585
- cell viability (log2) [2]: -0.00138
- cell viability (log2) [3]: 0.164
- cell viability (log2) [4]: 0.0104

SMILES: CC(C)N1C(=O)C(=Cc2cccs2)SC1=S
- cell viability (log2) [1]: 0.108
- cell viability (log2) [2]: 0.0522
- cell viability (log2) [3]: 0.148
- cell viability (log2) [4]: 0.0877

SMILES: O=C1CC[C@]23/C=C/C(=O)NCCCCNCCCNC(=O)/C=C/c4ccc(c2c4)O[C@@H]3C1
- cell viability (log2) [1]: 0.0958
- cell viability (log2) [2]: 0.0883
- cell viability (log2) [3]: 0.0986
- cell viability (log2) [4]: 0.157

SMILES: COc1cc([C@@H]2c3cc4c(cc3[C@@H](O[C@@H]3O[C@@H]5CO[C@@H](C)O[C@H]5[C@H](O)[C@H]3O)[C@H]3COC(=O)[C@H]23)OCO4)cc(OC)c1O
- cell viability (log2) [13]: 0.16
- cell viability (log2) [14]: 0.0754
- cell viability (log2) [1]: 0.0215
- cell viability (log2) [2]: 0.0298
- cell viability (log2) [7]: 0.197
- cell viability (log2) [8]: 0.0698
- cell viability (log2) [15]: 0.0781
- cell viability (log2) [16]: 0.0446
- cell viability (log2) [17]: 0.0107
- cell viability (log2) [18]: 0.0985
- cell viability (log2) [3]: -0.176 (active)
- cell viability (log2) [4]: 0.00733
- cell viability (log2) [9]: -0.711 (active)
- cell viability (log2) [10]: 0.00714
- cell viability (log2) [19]: -0.212 (active)
- cell viability (log2) [20]: -0.0251
- cell viability (log2) [21]: -0.857 (active)
- cell viability (log2) [22]: -0.166 (active)
- cell viability (log2) [23]: -1.25 (active)
- cell viability (log2) [24]: -0.367 (active)

SMILES: COc1cc([C@@H]2c3cc4c(cc3[C@@H](O[C@@H]3O[C@@H]5CO[C@@H](c6cccs6)O[C@H]5[C@H](O)[C@H]3O)[C@H]3COC(=O)[C@H]23)OCO4)cc(OC)c1O
- cell viability (log2) [13]: -0.0319
- cell viability (log2) [14]: -0.00588
- cell viability (log2) [1]: -0.797 (active)
- cell viability (log2) [2]: -0.349 (active)
- cell viability (log2) [15]: -0.326 (active)
- cell viability (log2) [16]: -0.0159
- cell viability (log2) [17]: -0.931 (active)
- cell viability (log2) [18]: -0.262 (active)
- cell viability (log2) [3]: -1.74 (active)
- cell viability (log2) [4]: -0.557 (active)
- cell viability (log2) [19]: -1.32 (active)
- cell viability (log2) [20]: -0.472 (active)
- cell viability (log2) [21]: -2.12 (active)
- cell viability (log2) [22]: -0.477 (active)
- cell viability (log2) [23]: -3.07 (active)
- cell viability (log2) [24]: -0.784 (active)

SMILES: CCCC(CC)CCOC(=O)COc1cc(Cl)c(Cl)cc1Cl (configuration not stated)
- cell viability (log2) [1]: 0.0358
- cell viability (log2) [2]: 0.0314
- cell viability (log2) [3]: 0.0377
- cell viability (log2) [4]: 0.068
